Source: PubChem BioAssay
Rows were chosen to be rich in hits. Some 3.6% of all compounds tested hit in one or more screens of this group.
Mm-Cpn inhibitor – inhibitors of Methanococcus maripaludis chaperonin TRiC (MmCpn) | purified Mm-Cpn ATPase, ADP Transcreener TR-FRET | Potency, µM (titrated, usually from 76.9 µM), actives largely listed as inhibitors | AID 504842 | 0.031% of 330,000 active; note: nearly all actives have a fitted effect of over 80% in size
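Quantitative HTS used 25 nM Mm-CPN and 10 uM ATP in magnesium/KCl Tris buffer, pH 7.4, with 1 mM DTT. Hydrolysis ran 30 min at 37°C; ADP was read by HTRF.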
TDP-43 yeast inh – TDP-43 toxicity inhibition in yeast | TDP-43 expressing yeast growth rescue, BacTiter-Glo, 24 h | Potency, µM (series often up to 46.1 µM), usual class: activators | 1.8% of 410,000 active | AID 652104; note: nearly all actives have a fitted effect of over 50% in size
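Cell-based yeast growth screen: TDP-43 expression induced in galactose, inoculum OD600=0.02 after raffinose pregrowth to mid-log. Read-out BacTiter-Glo luminescence at 24 hr, 30 deg C; inhibition of toxicity seen as signal increase.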
aSyn yeast inh – alpha-synuclein toxicity inhibition in yeast. AID 652106. Yeast expressing alpha-synuclein, growth rescue, BacTiter-Glo, 24 h. 0.14% of 370,000 active. Potency, µM (highest dose often 46.1 µM), most hits filed as activators; note: nearly all actives have a fitted effect of over 65% in size
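Screening used galactose-induced yeast with toxic alpha-synuclein levels, exposed to compound for 24 hr at 30 deg C. Cell growth, read with BacTiter-Glo luminescence, gave the measured signal.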
FUS yeast rescue – suppressors of FUS proteinopathy in yeast. 0.24% of 390,000 active. AID 1347120. S. cerevisiae FUS-expressing, growth rescue, OD600, 24 h. Potency, µM (doses to about 76.6 µM), most hits filed as activators; note: nearly all actives have a fitted effect of over 55% in size
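Galactose (2%) drives FUS expression in yeast precultured in raffinose; seeding density OD 0.005. Test compounds incubated 24hr at 30C and 99% humidity before absorbance at 600 nm was measured.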
ClpP mod – qHTS Assay for Activators of ClpP; ATP-dependent Clp protease proteolytic subunit (Bacillus subtilis (strain 168)), P80244; purified B. subtilis ClpP, FRET peptide cleavage, 20 min; Potency, µM (highest dose often 57.5 µM); 1.9% of 340,000 active; active = well fitted falling curve with a large enough effect; inconclusive = small, poorly fitted or top-dose-only effect; inactive = no such curve, though single readings can be large or run the other way; note: the source files actives as falling curves though it sought activators and does not explain the sign; nearly all actives have a fitted effect of over 65% in size
Target sequence (P80244 whole entry, looked up): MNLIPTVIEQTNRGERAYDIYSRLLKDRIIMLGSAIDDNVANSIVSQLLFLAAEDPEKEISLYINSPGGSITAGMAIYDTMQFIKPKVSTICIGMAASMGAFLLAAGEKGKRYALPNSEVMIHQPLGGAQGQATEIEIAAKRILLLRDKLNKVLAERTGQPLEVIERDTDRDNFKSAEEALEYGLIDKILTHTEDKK
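Purified B. subtilis ClpP, 10 microg/mL final in Tris/HCl pH8 with KCl, BSA, glycerol and Tween-20, cleaved an Abz/nitrotyrosine-quenched decapeptide. Fluorescence (ex 320, em 430) was read at 0 and 20 min at room temperature. Delta was normalized to 5.8 microM ADEP and DMSO/no-enzyme controls.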
Abeta rescue – restores growth of yeast expressing A-beta42 peptide; 0.063% of 410,000 active; Potency, µM (series often up to 46.1 µM), most hits filed as activators; yeast expressing A-beta42, growth rescue, OD600, 48 h; response scale: 0% DMSO, 100% iron-clioquinol control; note: nearly all actives have a fitted effect of over 55% in size
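Yeast A-beta toxicity model in growth medium with pinned compounds, 48 h at 30 C; growth read as absorbance at 600 nm. Normalized to FeCl3/clioquinol equimolar mix (positive) and DMSO (negative).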
Each line names hits and unclear results; the compound was inactive in the other large screens; ! = not active in a repeat. Unless noted, calls come from the whole dose curve; as a rule, active = well fitted curve in the direction sought with a large enough effect; inconclusive = small, poorly fitted or top-dose-only effect, or another doubt; inactive = no such curve, though single readings can be large; an effect the other way counts as inactive or inconclusive.

COc1ccc(CNC(=O)c2ccc(-c3ccc(F)c(F)c3)c3ccoc23)cc1OC	aSyn yeast inh inconclusive, FUS yeast rescue inconclusive, ClpP mod inconclusive (no result: Mm-Cpn inhibitor)
Cc1ccc2cccc(NC(=O)C(C)(C)Oc3ccc(Br)cc3)c2n1	none (no result: Mm-Cpn inhibitor)
COc1cc(/C=C/c2nc(C#N)c(N3CCCCC3)o2)cc(OC)c1OC	none (no result: Mm-Cpn inhibitor, aSyn yeast inh)
S=C(NCCc1ccc(Cl)cc1)NC1CCCC1	Abeta rescue 10µM
COc1ccc(-c2cc3nc(NCc4ccc(C)cc4C)n(C)c(=O)c3s2)cc1OC	TDP-43 yeast inh inconclusive, ClpP mod inconclusive (no result: Mm-Cpn inhibitor)
C=CCn1c(SCc2ccc(C#N)cc2)nnc1-c1ccco1	none (no result: Mm-Cpn inhibitor, TDP-43 yeast inh, aSyn yeast inh, ClpP mod, Abeta rescue)
O=C(NCc1ccc2c(c1)OCO2)c1ccc2c(c1)N(Cc1c(F)cccc1Cl)C(=O)CS2	ClpP mod 14µM
CCOC(=O)c1[nH]c2ccc(OC)cc2c1NC(C)=O	ClpP mod 25µM
O=C(NCc1ccc2c(c1)OCO2)c1ccc2c(c1)OCCO2	TDP-43 yeast inh 25µM, Abeta rescue inconclusive
CC(C)CC(=O)Nc1nc(-c2ccc(S(=O)(=O)N3CCOCC3)cc2)cs1	ClpP mod 31.6µM
CC(=O)C1(O)C(C)CC2C3CCC4CC(O)CCC4(C)C3=CCC21C (centres undefined)	none
Cc1cccc(N(CC(=O)NC2CC2)S(=O)(=O)c2ccc(Cl)cc2)c1	none
Cc1ccc(C)c(N(C)C(=O)Cc2c(C(=O)O)[nH]c3ccc(Cl)cc23)c1	none (no result: Mm-Cpn inhibitor, aSyn yeast inh)
Cc1cccc(-n2nnc(C(=O)NC3CCCc4ccccc43)c2N)c1 (centres undefined)	TDP-43 yeast inh 16µM
COc1ccccc1NC(=O)c1cccc(S(=O)(=O)N2CCCCCC2)c1	TDP-43 yeast inh 35.5µM (no result: Mm-Cpn inhibitor, aSyn yeast inh)
CC(=O)c1ccc(N2CCN(C(=O)Nc3ccc(C(C)C)cc3)CC2)cc1	TDP-43 yeast inh 17.8µM!
CCNC(=S)N/N=C/c1cc(C)ccc1C	Abeta rescue 4.47µM
Cn1c(NCc2cccc(Cl)c2)nc2ccccc21	none (no result: Mm-Cpn inhibitor, aSyn yeast inh)
O=Cc1cccc(OCc2cccc3ccccc23)c1	TDP-43 yeast inh 14µM
COC(=O)C1(C)CCCC2(C)c3cc(OC)ccc3C(=O)C(Br)C12 (centres undefined)	TDP-43 yeast inh 25µM, FUS yeast rescue inconclusive (no result: Mm-Cpn inhibitor)
CCOC(=O)c1c(C)[nH]c(C)c1S(=O)(=O)N(C)CC(=O)Nc1ccc(C)cc1C	none (no result: Mm-Cpn inhibitor, aSyn yeast inh)
O=C(Nc1cc(S(=O)(=O)N2CCCCCC2)ccc1OCC(F)(F)F)C1CCC1	none
COc1ccc(Nc2oc(COc3ccc(Cl)cc3)nc2C#N)cc1	TDP-43 yeast inh 28.2µM
c1ccc(Oc2ncnc3sccc23)cc1	TDP-43 yeast inh 11µM
COc1ccc(S(=O)(=O)N2CCN(Cc3nc4ccc(C)cc4o3)CC2)cc1	TDP-43 yeast inh 18µM (no result: Mm-Cpn inhibitor, aSyn yeast inh)
CC(O)(c1cccc(F)c1)c1nc(-c2cccc(C(F)(F)F)c2)cs1 (centres undefined)	none (no result: Mm-Cpn inhibitor)
CCCN1CNc2c(c(=O)[nH]c(=S)n2CCc2ccc(C)cc2C)C1	none (no result: Mm-Cpn inhibitor, TDP-43 yeast inh, FUS yeast rescue, Abeta rescue)
COc1ccc(-c2cc3ccccc3oc2=O)cc1NC(=O)c1ccc(Br)o1	none
Cc1cc2c(cc1C)N[C@]1(C[C@H]3CCCC(=O)N4CC[C@@H](C1)[C@@H]34)C(=Nc1ccccc1C)N2	none (no result: Mm-Cpn inhibitor, TDP-43 yeast inh, aSyn yeast inh, FUS yeast rescue, Abeta rescue)
O=C(NC(=S)N1CCN(c2ccc(Cl)cc2[N+](=O)[O-])CC1)c1cccs1	TDP-43 yeast inh inconclusive, aSyn yeast inh inconclusive
Cc1ccc(CN=c2c([N+](=O)[O-])nn(-c3cccc(Cl)c3)n2O)cc1	TDP-43 yeast inh 10µM, Abeta rescue inconclusive (no result: ClpP mod)
CN1C2=N[C@H](c3cccc(C(F)(F)F)c3)CC(=O)N2/C(=C\c2ccccc2)[C@H]1c1ccccc1	none (no result: Mm-Cpn inhibitor, TDP-43 yeast inh, aSyn yeast inh, ClpP mod, Abeta rescue)
CCOC(=O)c1c(-c2ccccc2)[nH]c2ccc(O)cc12	ClpP mod 31.6µM
Cc1cc(C(=O)O)c(=O)[nH]c1C	ClpP mod 25µM
COc1cc(OC)c(OC)cc1/C=N/NC(=S)NCCN1CCOCC1	none (no result: ClpP mod)
COCCNC(=S)N1CCC2CC1c1cc(-c3ccc4c(c3)OCO4)ccc12 (centres undefined)	TDP-43 yeast inh 22µM, FUS yeast rescue inconclusive, Abeta rescue inconclusive (no result: Mm-Cpn inhibitor)
